The whole screen tested about 290,000 compounds, of which about 1,800 (0.62%) were called active. The sample holds actives, similar compounds and a random draw of the others, so the mix is not that of the screen. Cut-off read from the data, not from the text of the source: active = inhibition above about 50%; inactive = the rest.

The assay in a line: NOD2 signaling inhibitors, cell-based, luminescence, uHTS, HEK293 (AID 1566). The conditions noted are these: HEK293 NOD2/NF-kB luciferase reporter, at 4 µM, hits give high values. (In a reporter assay the amount or activity of a reporter protein is the signal.)
Broadly, the inhibition is the relative decrease from the control value, in per cent. On to `CC(C)C(NC(=O)C(NC(=O)C1O[C@@H]2OC(C)(C)O[C@@H]2[C@H]2OC(C)(C)O[C@@H]12)C(C)C)C(=O)O` (stereo partly specified), for which the inhibition is 20% (inactive).

In the case of `CC(=O)Nc1cccc2c1C(=O)N(c1cccc(OC(C)=O)c1)C2=O`, the inhibition is 17.8% (inactive).

As for `O=C(COC(=O)CCC(=O)c1cccs1)Nc1ccc(Cl)cn1`, the inhibition is -14% (inactive).

`Nn1cnnc1SCC(=O)Nc1ccc(C2CCCCC2)cc1`: the inhibition was -14.6% (inactive).

With `CCO[C@@H]1OC(C(=O)NCc2ccccc2)=C[C@H](c2ccc(Br)cc2)[C@H]1CCCO`, the inhibition was -1.4% (inactive).

As for `CC1CC(C)CN(c2ncnc3c2cnn3-c2ccc(Cl)cc2)C1` (stereo unspecified), the inhibition was 27.7% (inactive).

As to `CC1CCc2sc3ncnc(N4CCN(C)CC4)c3c2C1` (stereo unspecified), the inhibition was 12.6% (inactive).

Turning to `Cc1nc2scc(C)n2c(=O)c1S(=O)(=O)NC(C)c1ccccc1` (stereo unspecified), the inhibition is 20.2% (inactive).

`O=C1C=C(c2cccs2)C[C@H](c2ccccc2)[C@H]1n1nnc([N+](=O)[O-])n1`: the inhibition was 21.7% (inactive).

Take `COc1ccccc1CNC(=O)N1CCN(c2ccccc2C)CC1`: the inhibition is 71% (active).

On to `Cc1ccc(OCC(=O)c2cc(C)c(C)cc2C)c([N+](=O)[O-])n1`, for which the inhibition was 12.2% (inactive).

In the case of `CCOc1ccc(N=C2SC(C(=O)Nc3ccccc3C#N)C(N)=C2C(=O)Nc2ccc(Cl)cc2)cc1` (stereo unspecified), the inhibition is 13.4% (inactive).

For the compound `O=C(Nc1ccccc1)C1COc2ccccc2O1` (stereo unspecified), the inhibition is -18.8% (inactive).

For `COCCN1CN=C(NS(=O)(=O)c2ccc(C)cc2)NC1`, the inhibition is 6.3% (inactive).

In the case of `COCc1cc(C)nc(SCC(=O)Nc2cc(C(F)(F)F)ccc2N2CCOCC2)c1C#N`, the inhibition was 58.6% (active).

`CCCn1c(SCC(=O)NC2CCCCC2)nnc1-c1ccccn1`: the inhibition is 22.2% (inactive).

In the case of `CC(C)(C)C(=O)C[n+]1cccc(C(N)=O)c1`, the inhibition was 12.8% (inactive).

In the case of `O=C(NC1CCCC1)C(NS(=O)(=O)c1cccc2nsnc12)c1ccccc1` (stereo unspecified), the inhibition was 15.9% (inactive).

In the case of `CN(Cc1cccnc1)C(=O)c1cc(COc2ccc3c(c2)CCCC3)on1`, the inhibition is -14.6% (inactive).

On to `CSc1ccccc1-c1nnc(-c2ccc(Cl)c(Cl)c2)o1`, for which the inhibition was -48.1% (inactive).

Turning to `Cc1ccc(N2CC(C(=O)N3CCN(C(=O)c4ccco4)CC3)CC2=O)cc1` (stereo unspecified), the inhibition was 3.8% (inactive).

Regarding `Cc1cc(OCC(=O)NCCCn2ccnc2)c2c(C)c(C)c(=O)oc2c1`, the inhibition is -3.4% (inactive).

In the case of `COc1cccc(CN2C(=O)C(C)N(C(=O)c3ccccc3)c3ccccc32)c1` (stereo unspecified), the inhibition was 51% (active).

Consider `CCn1cc(/C=C(\NC(=O)c2ccc(OC)cc2)C(=O)N2CCOCC2)c2ccccc21`, for which the inhibition was 11.3% (inactive).

Take `CCCN1C(=O)/C(=C/c2ccc(C)o2)SC1=Nc1ccc(OCC)cc1`: the inhibition was 1.9% (inactive).

Regarding `CCN1CCN(c2ncnc3sc(C)c(-c4ccccc4)c23)CC1`, the inhibition is 35.6% (inactive).

In the case of `CC1CN(CCOc2ccc(Cl)c(Cl)c2)CC(C)O1` (stereo unspecified), the inhibition is -27.9% (inactive).

With `CCOC(=O)C1=C(c2ccccc2)O/C(=C(/C(=O)OC)C(F)(F)F)S1`, the inhibition is 5.4% (inactive).

`O=C(c1ccc(Br)c([N+](=O)[O-])c1)N1CCN(Cc2ccccc2)CC1`: the inhibition is 10% (inactive).

`Cc1cccc(NC(=O)NCc2ccc3c(c2)cc(C)n3C)c1`: the inhibition was 10.6% (inactive).

For `CCOC(=O)N/N=C/c1c(C)nn(-c2ccccc2Cl)c1Cl`, the inhibition is -45.5% (inactive).

Take `C/C(CC(=O)Nc1ccc(Cl)c(Cl)c1)=N\NC(N)=S`: the inhibition is -15.1% (inactive).

In the case of `COc1ccc(NC(=O)c2cc([N+](=O)[O-])ccc2O)cc1`, the inhibition was 70.6% (active).

Consider `CCn1c(=O)c(C(=O)Nc2cnccn2)c(O)c2ccccc21`, for which the inhibition was 18.7% (inactive).

For `COc1ccc(S(=O)(=O)Nc2ccc3c(c2)OCCO3)cc1OC`, the inhibition was 4% (inactive).

Regarding `COc1ccc(CCNC(=O)Nc2cccc([N+](=O)[O-])c2)cc1`, the inhibition was 79.5% (active).

Take `CCN(CC)c1ccc2cc(-c3nc4ccccc4[nH]3)c(=O)oc2c1`: the inhibition was -69.7% (inactive).

Take `Clc1cccc(-c2ccnc3nc(-n4cccc4)nn23)c1`: the inhibition is 5.6% (inactive).

As for `CC1CCc2c(sc3ncnc(N4CCOCC4)c23)C1` (stereo unspecified), the inhibition was 26% (inactive).

For the compound `Cc1cc(N2CCCC2)ccc1NC(=O)COc1cccc(C(F)(F)F)c1`, the inhibition was 60.3% (active).

In the case of `Cc1cccc(-c2cc3c(N=O)c4ccccc4c-3n[nH]2)c1`, the inhibition is -162% (inactive).

With `C/C(=N\NC(=O)c1ccc(COc2ccccc2)cc1)c1ccncc1`, the inhibition was -1.5% (inactive).

Regarding `Cc1ccc(OCC(=O)c2cc(C)n(C)c2C)c([N+](=O)[O-])n1`, the inhibition is 32.9% (inactive).

Regarding `CCn1c(C)c2c(C)nnc(C)c2c1C`, the inhibition was 8.3% (inactive).

Take `COc1ccc2c(c1)N(C(=O)CN1C(=O)C3CCCCC3C1=O)C(C)(C)C=C2C` (stereo unspecified): the inhibition was -4.7% (inactive).

As to `CC(C)CN1CCN(CCCc2ccccc2)C(CCO)C1` (stereo unspecified), the inhibition is -35.5% (inactive).

In the case of `O=C(CN1C(=O)c2ccccc2S1(=O)=O)c1ccc(O)c(O)c1`, the inhibition is 42.4% (inactive).

For `CC(C)(C)c1ccc(C(=O)NNC(=O)c2cccc(-n3cnnn3)c2)cc1`, the inhibition is 13.7% (inactive).

As for `Cc1ccc(S(=O)(=O)NC(=O)c2cc(C)n(-c3ccccc3)c2C)cc1`, the inhibition was 13.4% (inactive).

As to `O=c1oc2ccc(Cl)cc2cc1-c1nnc(Nc2cccc(C(F)(F)F)c2)s1`, the inhibition is 9% (inactive).

Turning to `N=C(N)SCc1cn(-c2ccccc2)nc1-c1ccc(Br)cc1`, the inhibition was 8.8% (inactive).

Consider `CCc1ccc(N(C(=O)Cn2nnc(-c3ccccc3)n2)C(C(=O)NC2CCCCC2)c2ccccn2)cc1` (stereo unspecified), for which the inhibition was 5.5% (inactive).

With `O=C(CNC(=S)N(CCCN1CCOCC1)Cc1cccs1)N1CCCCCC1`, the inhibition was -0.9% (inactive).

Turning to `O=C(Nc1cc2ccccc2oc1=O)c1ccccc1`, the inhibition was 18.1% (inactive).

For the compound `CCOC(=O)c1cnc2nc(C)[nH]n2c1=O`, the inhibition was -11% (inactive).

For the compound `CNc1nc2cc([N+](=O)[O-])c([N+](=O)[O-])cc2nc1NC`, the inhibition was 18.9% (inactive).

In the case of `CC1CCCN(c2ncnc3c2cnn3-c2ccc(Cl)cc2)C1` (stereo unspecified), the inhibition was 86.2% (active).

On to `CCn1cc(CNC(=O)c2ccc3nc(Cc4ccccc4F)oc3c2)cn1`, for which the inhibition was 24.7% (inactive).

As to `COCCCN=C1NN=C(c2cc(C)n(Cc3ccco3)c2C)CS1`, the inhibition was -60.2% (inactive).

For `Cc1cccc(N2CCN(C(=O)CCCn3c(=S)[nH]c4cc5c(cc4c3=O)OCO5)CC2)c1C`, the inhibition was 38.2% (inactive).

On to `Oc1ccc2ccccc2c1N=Nc1nccs1`, for which the inhibition is 91.9% (active).

Take `COc1ccc(OC)c(NC(=O)C2CC(=O)N(c3ccccc3)C2)c1` (stereo unspecified): the inhibition was -11.1% (inactive).

On to `COc1ccc(CCN=C(N)Nc2nc(C)cc(C)n2)cc1`, for which the inhibition was 8.4% (inactive).

On to `Cc1cc(C(=O)OCC(=O)Nc2cc(S(=O)(=O)N(C)C)ccc2Cl)c2ccccc2n1`, for which the inhibition was 10.5% (inactive).

Take `O=C(O)CNC(=S)N(Cc1ccccc1)Cc1ccccc1F`: the inhibition was 16.1% (inactive).

For `Cc1ccc(-n2nc3c(=O)n(CCCC(=O)N4CCC(C)CC4)nc(C)c3c2C)cc1`, the inhibition is 27.9% (inactive).

On to `CCOc1ccc(S(=O)(=O)N2CCC(C(=O)N3CCCC3)CC2)cc1C`, for which the inhibition was 24.6% (inactive).

Turning to `COc1ccccc1/C=C1\SC(=S)N(CCC(=O)N2CCCCC2CCO)C1=O` (stereo unspecified), the inhibition is 5.9% (inactive).

Turning to `COC(=O)c1ccccc1NC(=O)CSc1nnc(-c2cccnc2)o1`, the inhibition was -6.6% (inactive).

With `Cc1ccc(S(=O)(=O)CNC(=O)c2ccccc2)cc1`, the inhibition was 1.3% (inactive).

In the case of `Cc1ccc(/C=C(/NC(=O)c2ccccc2)C(=O)NC(Cc2c[nH]c3ccccc23)C(=O)O)cc1` (stereo unspecified), the inhibition is 9.4% (inactive).

With `CCn1cc([N+](=O)[O-])c(C(=O)Nc2nc(-c3ccc(C)cc3)c(C)s2)n1`, the inhibition is 3% (inactive).

Take `COc1ccc(S(=O)(=O)Nc2ccc3c(c2)OCO3)cc1OC`: the inhibition was -22.1% (inactive).

For `CCOC(=O)Cc1nnc2c(Nc3ccccc3F)nc3nonc3n12`, the inhibition was 55.4% (active).

Take `Cc1ccc(-c2nc(-c3ccccn3)no2)cc1`: the inhibition was 84.3% (active).

In the case of `CC(C)(C)NS(=O)(=O)CC12CCC(CC1=O)C2(C)C` (stereo unspecified), the inhibition is 50.9% (active).

As to `Cc1ccccc1S(=O)(=O)Cc1ccc(C(=O)N2CCN(c3ccccc3F)CC2)o1`, the inhibition was 10.3% (inactive).

As for `CCCCCc1ccc(-c2ccc(/C=C/C(=O)O)cc2)nc1`, the inhibition is -82.7% (inactive).

For `COc1cccc(NC(=O)NC2CCCCC2C)c1` (stereo unspecified), the inhibition is 0.4% (inactive).

With `COc1ccc(N2CCN(CC(=O)NCc3ccccc3)CC2)cc1`, the inhibition was -7.3% (inactive).

Take `O=C(COc1cccc(C(F)(F)F)c1)Nc1ccc(S(=O)(=O)N2CCCC2)cc1`: the inhibition was -5.9% (inactive).

Turning to `O=C(c1cc(Cl)nc2ccccc12)N(Cc1nnc(-c2ccccc2Cl)o1)C1CC1`, the inhibition is 14.2% (inactive).

In the case of `CC1=NN(C(=O)Cn2ccc([N+](=O)[O-])n2)C(O)(C(F)(F)F)C1` (stereo unspecified), the inhibition was 12.1% (inactive).

As to `Cc1ccc(CN2CCCN(C)CC2)c(C)c1`, the inhibition was -3.4% (inactive).

Take `O=S(=O)(Nc1nc2ccccc2nc1Nc1cccc(S(=O)(=O)N2CCCCC2)c1)c1ccccc1`: the inhibition is 55.5% (active).

On to `COc1cc(OC)c(OC)cc1/C=C1/Cc2ccccc2C1=O`, for which the inhibition is 26.6% (inactive).

In the case of `CC(C)c1ccc(C(C(=O)NC2CCCC2)N(C(=O)c2csnn2)C2CC2)cc1` (stereo unspecified), the inhibition is 12.1% (inactive).

With `O=C(CNC(=O)C1CCCCC1)NCc1ccco1`, the inhibition was -3% (inactive).

Regarding `COc1ccc(-c2noc(CN3CCOCC3)n2)cc1OC`, the inhibition was -8.7% (inactive).

Take `Cc1n[nH]c(=O)nc1NC1CCCCC1`: the inhibition was 3% (inactive).

With `Cc1cc(C(=O)COC(=O)c2ccc3c(c2)OCO3)c(C)n1Cc1cccs1`, the inhibition is -8.7% (inactive).

Take `CC1CCCCN1C(=O)c1ccc(C(=O)N2CCCCC2C)cc1` (stereo unspecified): the inhibition was 5% (inactive).

In the case of `CN=c1scc(-c2ccccc2F)n1/N=C/c1ccc(O)c(O)c1O`, the inhibition was 18.1% (inactive).

Turning to `CN(Cc1cn[nH]c1-c1ccc2c(c1)OCO2)C1CCOCC1`, the inhibition is 10.5% (inactive).

Take `COc1cc2cc(CN(CCc3ccccc3C)C(=S)NCCCN3CCOCC3)c(=O)[nH]c2cc1OC`: the inhibition was 17.4% (inactive).

For the compound `O=C(CCCOc1ccc(Cl)cc1Cl)Nc1ccccn1`, the inhibition is -183% (inactive).

The record behind these values is PubChem BioAssay AID1566 (Sanford-Burnham Center for Chemical Genomics, 2009).
